{"source": "ChEMBL document CHEMBL3988442", "about": "“University of Dundee, Small-Polar-MMV Screening Library” (2021)", "system": "Plasmodium falciparum", "experiment": "Plasmodium falciparum sporozoite viability assay", "format": "functional, organism-based", "set-up": "scale not given: in the data most compounds retested in dose-response had high values", "note": "Where “and” joins values, the source holds several entries; their conditions need not be identical. Equal values may be shown once. The whole screen tested about 34,000 compounds, of which about 290 (0.85%) showed an effect of 50% or more. For the sample, strong results were picked, then their nearest neighbours and some compounds at random.", "data": [{"smiles": "COc1cc(N[C@@H](Cc2ccccc2)C(N)=O)ncn1", "values": [{"measurement": "Percent Effect", "result": 10.88, "unit": "%"}]}, {"smiles": "CC(=O)Nc1ncc(S(=O)(=O)Nc2ccc3c(c2)OCCO3)s1", "values": [{"measurement": "Percent Effect", "setting": "10 mM as filed; unlikely as a test dose", "result": "98.04% and 98.83%"}]}, {"smiles": "OC[C@@H]1CCCN1c1ccc(-c2nc(COc3ccccc3)no2)cn1", "values": [{"measurement": "Percent Effect", "result": 3.859, "unit": "%"}]}, {"smiles": "CC(Cn1cccn1)NC(=O)NCCc1cccnc1", "note": "(configuration not stated)", "values": [{"measurement": "Percent Effect", "result": 12, "unit": "%"}]}, {"smiles": "CCN1CC2(CCOCC2)c2cc(NS(=O)(=O)CC)ccc21.O=C(O)C(F)(F)F", "values": [{"measurement": "Percent Effect", "result": 11.65, "unit": "%"}]}, {"smiles": "Cc1cnn(CC2CCCN2C(=O)Cc2c(C)noc2Cl)c1", "note": "(configuration not stated)", "values": [{"measurement": "Percent Effect", "result": 8.684, "unit": "%"}]}, {"smiles": "Cc1ccccc1C(C(=O)O)N(C)CC1CCOCC1", "note": "(configuration not stated)", "values": [{"measurement": "Percent Effect", "result": -26.36, "unit": "%"}]}, {"smiles": "CC(C)NC(=O)c1csc(NC2CC2)n1", "values": [{"measurement": "Percent Effect", "result": -5.904, "unit": "%"}]}, {"smiles": "O=C(Nc1cccc(Cl)c1)c1nn(C2CCS(=O)(=O)C2)c2c1CCCC2", "note": "(configuration not stated)", "values": [{"measurement": "Percent Effect", "setting": "10 mM as filed; unlikely as a test dose", "result": "70.24% and 80.75% and 81.2%"}]}, {"smiles": "CC(=O)N1CCCC1c1ccc(C(=O)N2CCOCC2)s1", "note": "(configuration not stated)", "values": [{"measurement": "Percent Effect", "result": 9.227, "unit": "%"}]}, {"smiles": "Cn1ccnc1C(=O)N1CCC2(CCN2Cc2ccc(F)cc2)C1.O=C(O)C(F)(F)F", "note": "(configuration not stated)", "values": [{"measurement": "Percent Effect", "result": -1.35, "unit": "%"}]}, {"smiles": "OCC1CCCN1c1cc(NCCc2nccs2)ncn1", "note": "(configuration not stated)", "values": [{"measurement": "Percent Effect", "setting": "10 mM as filed; unlikely as a test dose", "result": "21.04% and 15.76%"}]}, {"smiles": "COc1ccccc1-n1cc(C(=O)NCCCn2nc(C)nc2C)cn1", "values": [{"measurement": "Percent Effect", "result": 3.022, "unit": "%"}]}, {"smiles": "CNC(=O)c1cn[nH]c1C1CCCN1C(=O)c1cccnc1", "note": "(configuration not stated)", "values": [{"measurement": "Percent Effect", "result": 6.523, "unit": "%"}]}, {"smiles": "COc1c(C2CCCN2Cc2noc(C(C)C)n2)c(C)nn1C", "note": "(configuration not stated)", "values": [{"measurement": "Percent Effect", "result": 4.307, "unit": "%"}]}, {"smiles": "CC(C)CN(C)Cc1nc2c(cnn2C)c(=O)[nH]1", "values": [{"measurement": "Percent Effect", "result": 7.587, "unit": "%"}]}, {"smiles": "Cc1nnc2n1CCN(CCOc1ccccc1)C2", "values": [{"measurement": "Percent Effect", "setting": "10 mM as filed; unlikely as a test dose", "result": "-26.14% and -25.56% and -5.728%"}]}, {"smiles": "c1cnc(-c2nc(CN3CCCN(Cc4cccs4)CC3)cs2)nc1", "values": [{"measurement": "Percent Effect", "setting": "10 mM as filed; unlikely as a test dose", "result": "-6.924% and 13.02% and 13.14%"}]}, {"smiles": "O=C(O)C1CCN(c2ccc(Sc3ccc(Br)cc3)nn2)CC1", "values": [{"measurement": "Percent Effect", "setting": "10 mM as filed; unlikely as a test dose", "result": "-3.247% and -5.657%"}]}, {"smiles": "NC(=O)CN1CCC2(CC1)CC(=O)c1ccc3ccccc3c1O2", "values": [{"measurement": "Percent Effect", "setting": "10 mM as filed; unlikely as a test dose", "result": "14.56% and 23.77% and 28.36%"}]}, {"smiles": "CCOc1ccnc(N2CCN(C(=O)c3c(CC)noc3C)CC2)n1", "values": [{"measurement": "Percent Effect", "result": -6.802, "unit": "%"}]}, {"smiles": "O=C(NCc1nn(-c2ccccc2)c2c1CCC2)NCC1COCCO1", "note": "(configuration not stated)", "values": [{"measurement": "Percent Effect", "result": 13.65, "unit": "%"}]}, {"smiles": "O=C(NCC1CC1)[C@H]1C[C@H]2OCC[C@H]2N(Cc2ccoc2)C1", "values": [{"measurement": "Percent Effect", "result": -11.2, "unit": "%"}]}, {"smiles": "CNC(=O)c1cc(C2CCCNC2)n[nH]1.Cl", "note": "(configuration not stated)", "values": [{"measurement": "Percent Effect", "result": 11.11, "unit": "%"}]}, {"smiles": "COc1ccc(C(=O)N(C)Cc2c(C)noc2C)cn1", "values": [{"measurement": "Percent Effect", "result": 8.528, "unit": "%"}]}, {"smiles": "O=C(Cn1cc(C2CC2)nn1)N(Cc1ccco1)CC1CCCO1", "note": "(configuration not stated)", "values": [{"measurement": "Percent Effect", "result": -0.6519, "unit": "%"}]}, {"smiles": "CC1CN(CC(=O)Nc2nccs2)CCN1Cc1nccn1C", "note": "(configuration not stated)", "values": [{"measurement": "Percent Effect", "result": -1.162, "unit": "%"}]}, {"smiles": "Cc1cc(N2CCC3(CCCN(CCO)C3=O)C2)nc2cc(Cl)ccc12", "note": "(configuration not stated)", "values": [{"measurement": "Percent Effect", "result": -0.3581, "unit": "%"}]}, {"smiles": "CN1CCN(C2CCN(c3ccnc(-c4ccccc4)n3)CC2)C1=O", "values": [{"measurement": "Percent Effect", "setting": "10 mM as filed; unlikely as a test dose", "result": "-12.56% and 9.01% and -14.11%"}]}, {"smiles": "COCCC(=O)N[C@H]1CN(c2nc(C)c3c(n2)CCCC3)C[C@@H]1C1CC1", "values": [{"measurement": "Percent Effect", "setting": "10 mM as filed; unlikely as a test dose", "result": "37.56% and 25.17%"}]}, {"smiles": "Cc1cccnc1CNc1cc(N2CCCC2CO)ncn1", "note": "(configuration not stated)", "values": [{"measurement": "Percent Effect", "result": -13.57, "unit": "%"}]}, {"smiles": "Cc1cnn(CCNCc2nnc(C3CC3)o2)c1", "values": [{"measurement": "Percent Effect", "result": 9.956, "unit": "%"}]}, {"smiles": "CC(=O)NC1CCCN(C(=O)Nc2cnc3c(cnn3C(C)C)c2)C1", "note": "(configuration not stated)", "values": [{"measurement": "Percent Effect", "result": -3.926, "unit": "%"}]}, {"smiles": "Cc1n[nH]c(C(=O)NCc2ccnc(OCC(F)(F)F)c2)c1Br", "values": [{"measurement": "Percent Effect", "result": -2.803, "unit": "%"}]}, {"smiles": "Cc1cccc(NC(=O)c2[nH]nc(C(C)C)c2Br)n1", "values": [{"measurement": "Percent Effect", "setting": "10 mM as filed; unlikely as a test dose", "result": "102.6% and 98.53% and 104.2%"}]}, {"smiles": "CC(C)OC(=O)N1CCC(Cc2ccc(C(=O)O)cc2)C1", "note": "(configuration not stated)", "values": [{"measurement": "Percent Effect", "result": 5.074, "unit": "%"}]}, {"smiles": "CC(C)(C)n1ncc2c(=O)n(CC(=O)NCCc3ccccc3)cnc21", "values": [{"measurement": "Percent Effect", "setting": "10 mM as filed; unlikely as a test dose", "result": "-2.076% and -3.898%"}]}, {"smiles": "Cc1cccc(-c2noc(CN3CCc4c(ncn4C4CC4)C3)n2)c1", "values": [{"measurement": "Percent Effect", "setting": "10 mM as filed; unlikely as a test dose", "result": "39.81% and 43.38%"}]}, {"smiles": "CC[C@@H](C)[C@@H](N)C(=O)Nc1cccc(-c2cnc(N(C)CCO)nc2)c1", "values": [{"measurement": "Percent Effect", "result": 4.657, "unit": "%"}]}, {"smiles": "Cc1cnc(CN(C)C2CCN(Cc3nnc(C4CC4)o3)C2)o1", "note": "(configuration not stated)", "values": [{"measurement": "Percent Effect", "result": 13.1, "unit": "%"}]}, {"smiles": "COc1ccc2cc(C3CN(C(=O)CCNC(C)=O)CCO3)ccc2c1", "note": "(configuration not stated)", "values": [{"measurement": "Percent Effect", "setting": "10 mM as filed; unlikely as a test dose", "result": "97.44% and 100.2% and 98.47%"}]}, {"smiles": "CN1CCN(C2CCN(CCOc3ccccc3)CC2)C1=O", "values": [{"measurement": "Percent Effect", "result": 2.798, "unit": "%"}]}, {"smiles": "CC(C)(C)n1ncc2c1CCCC2NCc1ccc2c(c1)CCO2", "note": "(configuration not stated)", "values": [{"measurement": "Percent Effect", "setting": "10 mM as filed; unlikely as a test dose", "result": "65.53% and 54.34%"}]}, {"smiles": "CC(C)c1ncc2c(n1)CN(Cc1nc(-c3ccoc3)no1)CC2", "values": [{"measurement": "Percent Effect", "setting": "10 mM as filed; unlikely as a test dose", "result": "11.99% and 7.268% and 10.61%"}]}, {"smiles": "O=C(NCCc1ccccc1)N1CCC(C2OCCO2)CC1", "values": [{"measurement": "Percent Effect", "setting": "10 mM as filed; unlikely as a test dose", "result": "28.36% and 65.96%"}]}, {"smiles": "Cc1noc(C)c1CC(=O)N1CCCC(n2ccnc2C)C1", "note": "(configuration not stated)", "values": [{"measurement": "Percent Effect", "result": -6.625, "unit": "%"}]}, {"smiles": "Cc1ccc(CN(CCN(C)C)Cc2ccnn2C2CCCCO2)o1.O=C(O)CC(O)(CC(=O)O)C(=O)O", "note": "(configuration not stated)", "values": [{"measurement": "Percent Effect", "result": -4.714, "unit": "%"}]}, {"smiles": "COc1cc(CNCC(C)O)cc(Cl)c1OCc1ccc(C)cc1.Cl", "note": "(configuration not stated)", "values": [{"measurement": "Percent Effect", "result": -5.385, "unit": "%"}]}, {"smiles": "CCOC(=O)[C@@H]1[C@@H](O)C(=O)N(C)C12CCN(C(=O)c1ccco1)CC2", "values": [{"measurement": "Percent Effect", "result": 7.177, "unit": "%"}]}, {"smiles": "CC(C)(C)CC1CCCN1Cc1nc(-c2ccco2)no1", "note": "(configuration not stated)", "values": [{"measurement": "Percent Effect", "setting": "10 mM as filed; unlikely as a test dose", "result": "58.36% and 65.06%"}]}, {"smiles": "Cc1ccc(-n2nnc(C(=O)NCC(F)(F)F)c2C2CC2)cc1", "values": [{"measurement": "Percent Effect", "result": -7.493, "unit": "%"}]}, {"smiles": "O=C(Cc1cn2ccsc2n1)N1CCCC(n2ccnc2)C1", "note": "(configuration not stated)", "values": [{"measurement": "Percent Effect", "result": 9.411, "unit": "%"}]}, {"smiles": "O=C(c1ccc(-n2cccn2)nc1)N1CCC(c2ccn[nH]2)C1", "note": "(configuration not stated)", "values": [{"measurement": "Percent Effect", "result": -0.6869, "unit": "%"}]}, {"smiles": "O=C(CC1CC1)N1CCc2ncc(Cn3cncn3)n2CC1.O=C(O)C(F)(F)F", "values": [{"measurement": "Percent Effect", "result": 2.491, "unit": "%"}]}, {"smiles": "c1cc(CN2CCCC(c3nnc(-c4cnccn4)o3)C2)ccn1", "note": "(configuration not stated)", "values": [{"measurement": "Percent Effect", "result": 8.33, "unit": "%"}]}, {"smiles": "COc1ccc(CC(=O)N2CCCC2Cn2cc(C)cn2)cc1OC", "note": "(configuration not stated)", "values": [{"measurement": "Percent Effect", "setting": "10 mM as filed; unlikely as a test dose", "result": "8.878% and 3.897% and 0.6031%"}]}, {"smiles": "CCOc1cc([C@H]2N[C@@H](c3nc(C)cs3)Cc3ccsc32)ccc1OC", "values": [{"measurement": "Percent Effect", "result": 5.89, "unit": "%"}]}, {"smiles": "Cc1c(C)n2c(SCC(=O)N3CCCCCC3)nnc2[nH]c1=O", "values": [{"measurement": "Percent Effect", "setting": "10 mM as filed; unlikely as a test dose", "result": "-20.75% and -26.48%"}]}, {"smiles": "CNS(=O)(=O)c1ccc(C(=O)N2CCCCC2c2ccc(C)cc2)o1", "note": "(configuration not stated)", "values": [{"measurement": "Percent Effect", "result": -0.2417, "unit": "%"}]}, {"smiles": "COc1ccccc1C(=O)Nc1nc2c(s1)CN(S(=O)(=O)C1CC1)CC2", "values": [{"measurement": "Percent Effect", "setting": "10 mM as filed; unlikely as a test dose", "result": "82.29% and 80.43%"}]}, {"smiles": "c1cc(-c2noc([C@@H]3Cc4nc[nH]c4CN3)n2)ccn1", "values": [{"measurement": "Percent Effect", "setting": "10 mM as filed; unlikely as a test dose", "result": "-0.1591% and 11.18%"}]}, {"smiles": "COCCn1ccc2c(C(=O)Nc3nc4c(s3)CCC4)cccc21", "values": [{"measurement": "Percent Effect", "setting": "10 mM as filed; unlikely as a test dose", "result": "69.11% and 95.7% and 86.17%"}]}]}
